Each structure is given as a SMILES string. Bounds are passed on as bounds.

Consider 17 molecules from ChEMBL document CHEMBL3988442, “University of Dundee, Small-Polar-MMV Screening Library” (2021).

For the assay, the target named is T1, Methionyl-tRNA synthetase, putative (Leishmania donovani (strain BPK282A1)) (UniProt E9BF75).
T1 sequence (whole entry): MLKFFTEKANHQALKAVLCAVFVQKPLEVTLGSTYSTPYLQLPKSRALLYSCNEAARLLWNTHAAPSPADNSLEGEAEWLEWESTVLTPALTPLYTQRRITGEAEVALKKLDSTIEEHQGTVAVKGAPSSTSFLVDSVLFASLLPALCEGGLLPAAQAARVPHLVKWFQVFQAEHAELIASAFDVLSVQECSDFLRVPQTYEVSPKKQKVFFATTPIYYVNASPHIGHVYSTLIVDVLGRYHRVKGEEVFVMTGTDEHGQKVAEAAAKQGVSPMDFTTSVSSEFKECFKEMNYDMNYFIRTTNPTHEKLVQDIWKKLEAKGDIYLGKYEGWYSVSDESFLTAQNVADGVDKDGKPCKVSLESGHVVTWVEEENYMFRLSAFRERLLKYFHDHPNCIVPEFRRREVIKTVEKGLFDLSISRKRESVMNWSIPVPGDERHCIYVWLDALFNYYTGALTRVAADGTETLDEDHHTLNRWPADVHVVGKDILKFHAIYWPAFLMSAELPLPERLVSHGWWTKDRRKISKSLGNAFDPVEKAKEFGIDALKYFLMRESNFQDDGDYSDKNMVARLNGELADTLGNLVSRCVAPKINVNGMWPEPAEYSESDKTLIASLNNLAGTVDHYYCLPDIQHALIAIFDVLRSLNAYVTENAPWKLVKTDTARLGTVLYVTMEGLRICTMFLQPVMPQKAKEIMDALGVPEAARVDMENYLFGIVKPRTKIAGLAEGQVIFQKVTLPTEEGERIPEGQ
Nature of the assay: Leishmania donovani Methionine tRNA synthetase (LdMetRS):v7. Dose response assay. Type of assay: functional. More on the design: conc 80 nM, time 150 minutes.

Molecule `COC(=O)c1cnc(Nc2cccc(C(F)(F)F)c2)c(S(N)(=O)=O)c1` registered a PXC50 (MAX_EFFECT 3.50877193) of under 4, a PXC50 (MAX_EFFECT 6.168224299) of under 4 and a PXC50 (MAX_EFFECT 6.615776081) of under 4.

On to `O=C(CCNC(=O)c1ccccc1F)NCCNc1cccnc1`, for which the PXC50 runs as follows: (MAX_EFFECT 3.623188406) under 4; (MAX_EFFECT 4.761904762) under 4; (MAX_EFFECT 5.779334501) under 4.

The molecule `CC(C)CCNc1nnc(C(C)C)s1` came in with a PXC50 (MAX_EFFECT 4.081632653) of under 4, a PXC50 (MAX_EFFECT 6.479859895) of under 4 and a PXC50 (MAX_EFFECT 7.971014493) of under 4.

Regarding `NS(=O)(=O)c1cc(C(=O)O)cnc1Nc1cccc(C(F)(F)F)c1`, the PXC50 runs as follows: (MAX_EFFECT 5.660377358) under 4; (MAX_EFFECT 10.0877193) under 4; (MAX_EFFECT 16.28498728) under 4.

`NC(=O)c1cccnc1Nc1cccc(S(N)(=O)=O)c1` came in with a PXC50 (MAX_EFFECT 5.69259962) of under 4, a PXC50 (MAX_EFFECT 12.33480176) of under 4 and a PXC50 (MAX_EFFECT 15.08264463) of under 4.

As to `CNS(=O)(=O)CCNc1nc(NCCO)c2cnn(C)c2n1`, the PXC50 was under 4 (MAX_EFFECT 5.780346821), under 4 (MAX_EFFECT 6.392694064) and under 4 (MAX_EFFECT 15.28301887).

As to `Cn1ncc2c(NCCO)nc(NCCS(C)(=O)=O)nc21`, the PXC50 reads like this: (MAX_EFFECT 5.936073059) under 4; (MAX_EFFECT 10.75471698) under 4; (MAX_EFFECT 32.3699422) under 4.

As for `CCc1cccc(Nc2nc(NCCO)c3cnn(C)c3n2)c1`, the PXC50 (MAX_EFFECT 6.404958678) was under 4, the PXC50 (MAX_EFFECT 25.11013216) was under 4 and the PXC50 (MAX_EFFECT 42.00385356) was under 4.

For the molecule `CCc1[nH]c2c(CNc3cncc(C(=O)OC)n3)cc(C)cc2c1C`, the PXC50 by setting is: (MAX_EFFECT 7.798960139) under 4; (MAX_EFFECT 45.13888889) under 4; (MAX_EFFECT 45.63758389) under 4.

The molecule `Cn1ncc2c(NCCO)nc(NCc3cccc(F)c3)nc21` gave a PXC50 (MAX_EFFECT 8.142493639) of under 4, a PXC50 (MAX_EFFECT 8.301886792) of under 4 and a PXC50 (MAX_EFFECT 9.649122807) of under 4.

In the case of `CC(C)c1ccc(CS(=O)(=O)Cc2nc(N)nc(N(C)C)n2)cc1`, the PXC50 by setting is: (MAX_EFFECT 8.163265306) under 4; (MAX_EFFECT 10.86956522) under 4; (MAX_EFFECT 13.83537653) under 4.

In the case of `NS(=O)(=O)c1cccc(Nc2ncccc2S(N)(=O)=O)c1`, the PXC50 was under 4 (MAX_EFFECT 9.108159393), under 4 (MAX_EFFECT 16.73553719) and under 4 (MAX_EFFECT 21.14537445).

As to `CN(C)c1nc(N(C)C)c2cnn(C)c2n1`, the PXC50 runs as follows: (MAX_EFFECT 10.25145068) under 4; (MAX_EFFECT 21.69421488) under 4; (MAX_EFFECT 22.46696035) under 4.

For `Cc1ncc(CCNc2nc(Nc3ccc(F)c(F)c3)nc3c2cnn3C)s1`, the PXC50 by setting is: (MAX_EFFECT 15.8490566) under 4; (MAX_EFFECT 21.03004292) under 4; (MAX_EFFECT 21.85273159) under 4.

As for `CC(CO)Nc1nc(Nc2cccc(C(F)(F)F)c2)nc2c1cnn2C` (stereo unspecified), the PXC50 reads like this: (MAX_EFFECT 16.69829222) under 4; (MAX_EFFECT 21.69811321) under 4; (MAX_EFFECT 22.37442922) under 4.

On to `NS(=O)(=O)c1cc(Cl)cc(Cl)c1`, for which the PXC50 was under 3 (MAX_EFFECT 24.26470588), under 3 (MAX_EFFECT 31.80778032) and under 2.7 (MAX_EFFECT 47.99235182).

As to `Cc1cnn(CC2CN(Cc3nc(C)c4ccccc4n3)CCO2)c1` (stereo unspecified), the PXC50 (MAX_EFFECT 29.53020134) is under 4, the PXC50 (MAX_EFFECT 39.58333333) is under 4 and the PXC50 (MAX_EFFECT 44.19410745) is under 4.
